DUSP3 inh – VHR1 phosphatase inhibitors, primary screen, biochemical, absorbance, uHTS; 0.52% of 290,000 active; recombinant VHR phosphatase, pNPP absorbance; Dual specificity protein phosphatase 3 (Homo sapiens), P51452; inhibition, % at 13.3 µM; in the data active = inhibition above about 50%
Target sequence (P51452 whole entry, looked up): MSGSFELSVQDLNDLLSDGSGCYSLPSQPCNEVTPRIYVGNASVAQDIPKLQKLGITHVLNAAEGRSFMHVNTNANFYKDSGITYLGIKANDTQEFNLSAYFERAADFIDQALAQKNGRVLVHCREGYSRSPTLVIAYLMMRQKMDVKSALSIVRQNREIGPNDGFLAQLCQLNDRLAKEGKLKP
BoNT-A LC inh2 – BoNT/A light chain protease inhibitors, primary screen, biochemical, flow cytometry, MLPCN library; inhibition, % at 10 µM; Botulinum neurotoxin type A light chain protease (Clostridium botulinum A str. ATCC 3502); multiplex microsphere protease substrate cleavage; AID 588499, 2011; 0.17% of 360,000 active; also: plate controls were buffer without enzyme for full effect and enzyme alone for no effect
Bead autofluor – compound fluorescence in toxin protease inhibitor counterscreen; compound autofluorescence counterscreen, microsphere flow cytometry; stronger effect = higher value; fluorescence intensity (no concentration beside the values); 3.1% of 360,000 active; AID 624483; in the data active = fluorescence intensity above about 16000; inconclusive = no clear call, values can overlap the other calls
BoNT F protease – BoNT/F light chain protease inhibitors, primary screen, biochemical, flow cytometry, MLPCN library | Botulinum neurotoxin type F light chain protease (Clostridium botulinum) | Multiplex microsphere protease cleavage assay | inhibition, % at 10 µM | 0.22% of 360,000 active; in the data active = inhibition above about 35%, passing the limit was not always enough; inconclusive = no clear call, values can overlap the other calls; also: plate controls were buffer without enzyme for full effect and enzyme alone for no effect
MazF activator – activators of E. coli MazEF toxin-antitoxin RNase, primary screen, biochemical, fluorescence, uHTS | FAM/BHQ RNA-DNA oligo cleavage fluorescence, 5 h | activation, % at 20 µM | 0.32% of 350,000 active; in the data active = activation above about 50%
Target sequence (P0AE70 whole entry, looked up): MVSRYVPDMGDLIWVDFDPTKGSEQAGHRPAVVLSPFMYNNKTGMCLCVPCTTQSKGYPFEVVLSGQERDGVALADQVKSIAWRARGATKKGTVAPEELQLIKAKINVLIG
Anthrax LF inh2 – Bacillus anthracis LF protease inhibitors, primary screen, biochemical, multiplex microsphere, MLPCN library. Lethal factor (Bacillus anthracis), P15917. multiplex microsphere protease cleavage assay. inhibition, % at 10 µM. 0.12% of 360,000 active. AID 588501, 2011; also: plate controls were buffer without enzyme for full effect and enzyme alone for no effect
* hit, by the source's call; u = inconclusive; x = not tested or not shown. A selection: hits, their analogues and other compounds. The true share with any hit is near 4%. Rule as the data show it, unless noted: active = inhibition above about 30%; inconclusive = no clear call, values can overlap the other calls; inactive = below that.

SMILES	DUSP3 inh	BoNT-A LC inh2	Bead autofluor	BoNT F protease	MazF activator	Anthrax LF inh2
CCOC(=O)C1=C(c2ccccc2)OC(N)=C(C#N)C1c1ccncc1 (stereo not given)	-12.3	0.2	3425	-1.7	-1.9	-4.6
CCOC(=O)C1CCCN(CCC(C)c2ccccc2)C1 (stereo not given)	-11.1	5.5	21853*	7.5	-3.5	0.3
Cn1c(O)c(/C=C/C=Nc2ccccc2)c(=O)n(C)c1=S	53.8*	8.0	4507	9.2	-447.9	1.6
CCc1c(C)nc(SCC(=O)Nc2nc(-c3ccc(OC)cc3)cs2)[nH]c1=O	22.5	-0.6	4143	0.2	0.6	2.3
C(=N\n1cnnc1)/c1ccc(-c2ccccc2)cc1	17.7	-0.8	3094	0.1	-7.7	-7.8
CC1Cc2ccccc2N1C(=O)CSc1nnc(-c2ccc(S(=O)(=O)N3CCOCC3)cc2)n1C (stereo not given)	-7.2	-0.2	2400	-3.1	5.0	0.2
O=c1[nH]c(-c2ccccn2)cc2ccccc12	-14.3	2.2	2134	-0.6	-0.5	0.9
O=C(Nc1c2c(nn1-c1ccc(Cl)cc1)CS(=O)(=O)C2)c1ccccc1	10.1	-1.0	6351	-2.1	-4.0	1.2
O=c1[nH]ncn1-c1cccc(C(F)(F)F)c1	20.8	0.9	8043	2.7	9.8	-0.7
CC1=NN(C(=O)Cc2ccccc2)C(O)(c2cccnc2)C1 (stereo not given)	-3.7	u	21683*	-2.4	-4.7	-0.6
O=C(Cn1c(SCC(=O)N2CCCc3ccccc32)nc2ccccc21)N1CCCC1	52.9*	0.2	10474	-3.2	3.6	-0.3
N#CC1(C#N)CC(C=O)=C(N)C1(C#N)CC(=O)c1ccc(F)cc1 (stereo not given)	21.3	1.4	5220	-7.5	153.7*	0.9
Cc1cccc(N(C)S(=O)(=O)c2ccc3[nH]c(=O)c(=O)[nH]c3c2)c1	15.2	u	16965*	-1.2	-12.3	3.6
CCOC(=O)c1[nH]c(C)c(C(=O)NCCCOC(C)C)c1C	5.6	-3.7	21373*	-4.6	-1.7	-0.7
CCOC(=O)c1c(C)c(C(=O)NC2CCCCCC2)c(C)n1C	-3.4	u	21622*	5.1	3.4	2.7
COc1ccc(OC)c(/C=N/n2c(C)nc3ccccc3c2=O)c1	x	x	x	x	4.7	x
CCN(CC)C(=O)C1CCCN(C/C=C/c2ccccc2[N+](=O)[O-])C1 (stereo not given)	17.8	-4.4	3893	-10.4	7.4	1.3
CCC(C)NC(=O)C1CCN(C(=O)COc2ccc3c4c(c(=O)oc3c2C)CCCC4)CC1 (stereo not given)	-0.7	-1.6	4525	2.0	3.3	-3.1
O=C(NCc1ccc2c(c1)OCO2)c1cc(-n2cnnc2)ccc1Cl	2.4	1.5	19482*	1.3	5.3	-0.6
Cn1nc(-c2ccc(N3CCOCC3)c(NS(=O)(=O)c3ccc(Cl)cc3)c2)c2ccccc2c1=O	24.6	0.1	2955	0.8	1.3	1.2
Cc1c(C(=O)N2CCN(S(C)(=O)=O)CC2)oc2ccccc12	9.7	0.5	20670*	-0.2	4.0	0.7
Cc1ccc(NC(=O)CNc2ccc(OC(C)C)cc2)c(C)c1	4.3	2.8	19175*	-19.9	9.6	-7.6
CCOc1ccc(OCC)c(NC(=O)CN2CCC(NC(=O)c3cccc(F)c3)CC2)c1	-5.4	-0.3	20291*	-3.8	3.6	-1.8
COc1cc(C=O)ccc1OCCOCCOc1cc(C)ccc1Cl	-15.7	0.0	2710	-11.1	-5.6	-1.4
CCOc1cc(CNCc2cc(OC)cc(OC)c2)ccc1OC	51.3*	-1.7	4027	-32.8	10.2	-3.2
SMILES	DUSP3 inh	BoNT-A LC inh2	Bead autofluor	BoNT F protease	MazF activator	Anthrax LF inh2
CCN(CC)S(=O)(=O)c1ccc(C(=O)NCc2n[nH]c(=S)n2Cc2ccccc2)cc1	16.5	2.4	21413*	2.1	-11.9	-0.5
COc1nc(OC)nc(N2CCC(C(=O)NCc3cccs3)CC2)n1	-21.5	u	21111*	2.9	3.2	-0.3
COc1ccc(-n2nc3c(N4CCC(C(=O)NCc5cccc(C)c5)CC4)nnc(C)c3c2C)cc1	-1.9	-2.6	12492	14.7	-37.0	-1.6
O=C(O)CCC(=O)Nc1ccc(C(=O)OCC(=O)c2ccc(Cl)cc2)cc1	11.1	0.3	4184	3.1	-0.1	-9.3
Cc1nc(C(=O)N2CCOCC2)sc1C1(C)CC(c2ccccc2)=NO1 (stereo not given)	-8.7	-1.1	3154	-7.4	1.2	-2.6
O=C(Oc1ccc(Cl)cc1)c1ccc(N2CCOCC2)c([N+](=O)[O-])c1	28.2	0.3	2498	-3.4	3.1	0.1
CC1(C(=O)NCCC(F)(F)F)Cc2c(-c3cccc(C(F)(F)F)c3)ccnc2O1 (stereo not given)	x	-0.1	3559	-3.8	x	1.3
CCSc1nc(C(F)(F)F)cc(=O)n1-c1ccccc1	32.7	u	20108*	0.1	-3.0	1.1
O=C(COC(=O)C1=COCCO1)Nc1ccc2c(c1)OCO2	14.7	-2.6	3346	-10.9	0.3	-7.1
C=CCNC(=O)c1ccc(-c2nc(-c3ccc(Cl)c(Cl)c3)cs2)cc1	8.2	u	22537*	-3.1	-13.2	-3.7
CCN(C(=O)c1cccs1)c1nc(-c2ccc(OC)cc2)cs1	4.8	0.0	4143	-0.8	-8.3	-2.9
COC(=O)CSc1nnc(Cc2cc(=O)[nH]c(=O)[nH]2)n1-c1cccc(OC)c1	10.8	-0.2	3913	4.4	-14.6	-1.5
CCC(C(=O)NCCCN1CC(C)CC(C)C1)n1ncn2c(cc3occc32)c1=O (stereo not given)	57.7*	0.0	5629	8.8	8.3	-2.2
CCCCCn1c(CN2CCN(Cc3ccccc3)CC2)nc2c1c(=O)n(C)c(=O)n2C	24.7	4.6	20660*	6.6	5.7	-8.0
COc1ccc(NC(=O)CNC(=O)c2c(C)nn(C)c2Cl)cc1	13.0	-1.3	4378	-7.4	13.2	-1.8
CCOC(=O)C1CCCN(C/C=C/c2ccccc2[N+](=O)[O-])C1 (stereo not given)	6.0	9.8	16661*	12.9	-6.6	-7.2
CC(C)NC(=O)NNC(=O)Cn1nnc(-c2cccc(Cl)c2Cl)n1	12.5	-0.3	5608	-6.2	5.0	-2.7
Cc1cnc(NC(=O)COc2ccccc2)s1	-18.5	-2.0	6751	-8.9	3.4	-6.7
O=C(Cc1ccc([N+](=O)[O-])cc1)NCc1ccncc1	27.4	-0.5	4871	1.2	-0.9	1.4
COCCNC(=S)N(CCc1c(C)[nH]c2ccc(OC)cc12)Cc1ccco1	56.9*	1.9	3724	-17.9	7.4	-6.8
Cc1ccc(S(=O)(=O)NCCC(C)C)cc1[N+](=O)[O-]	-7.9	-0.5	2533	1.6	8.9	-1.5
CCN1C(=O)c2cccc3c(NS(=O)(=O)c4ccc(NC(C)=O)cc4)ccc1c23	7.0	u	u	5.8	2.1	u
COc1ncccc1-c1cc2nc(NCCNC(C)=O)n(C)c(=O)c2s1	x	0.1	2872	6.3	x	-5.4
COc1ccc(N(CC(=O)Nc2cc(C)on2)S(=O)(=O)c2cc(C)ccc2C)cc1	-8.0	u	u	u	-9.6	u
O=C(CSCc1cccc(Br)c1)N1CCOCC1	39.6	-2.5	23815*	-5.4	0.0	-1.0
CC1CCCCN1C(=O)CSc1nc2cc3c(cc2c(=O)n1Cc1ccc2c(c1)OCO2)OCO3 (stereo not given)	9.4	u	21942*	0.9	-0.5	1.3

From PubChem BioAssay
